The text below walks through data of PubChem BioAssay (NCI).

Each structure is given as a SMILES string. The panel holds about 83,000 compounds, 20% with a hit somewhere; the sample as a whole holds those more often.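 48-hour exposure, single concentration, 96-well plates; percent growth endpoint where 0 means no net growth. Active: below 10.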 Unmarked numbers belong to inactive results. The source made the active and inactive calls.

Some test systems named below: T-47D breast; BT-549 breast; MDA-MB-435 melanoma; SW-620 colon; MCF7 breast; HCT-116 colon; HCC-2998 colon; KM12 colon.
What all share (test): NCI-60 one-dose screen, 48 h (100 = growth as untreated, 0 = no growth, -100 = all killed)
What all share (conditions): 10 µM unless noted

On to `O=S(=O)(Nc1ccc(F)c(Cl)c1)c1ccc(-c2cnc(C3CC3)o2)cc1`, for which the growth in the assay with T-47D breast is 27.4%; with BT-549 breast it was 36.3%; with MDA-MB-435 melanoma it was 2.08% (active); in the assay with SW-620 colon it was 17.3%; with MCF7 breast it was 15.5%; in the assay with HCT-116 colon, 19.7%. The growth in the assay with HCC-2998 colon was 32%; with KM12 colon, 30.8%.

`CN[C@@]12CC3(C=CC(=O)C=C3)O[C@]1(Cc1ccc(OC)cc1)N(C)C(=O)N2`: the growth is 47.8% in the assay with T-47D breast; 44.3% with BT-549 breast; 31.4% in the assay on MDA-MB-435 melanoma; 24.6% in the assay on SW-620 colon; 16.4% in the assay with MCF7 breast; 4.01% (active) in the assay on HCT-116 colon. For the same molecule, the growth in the assay with HCC-2998 colon is 100%; in the assay with KM12 colon, 98.2%.

For the molecule `CCOC(=O)c1ccc2c(c1)nc(/C=C/c1ccc(Cl)cc1)n2-c1cc(C(C)(C)C)[nH]n1`, the growth with T-47D breast was 56.2%; in the assay with BT-549 breast, 57.4%; in the assay on MDA-MB-435 melanoma, 62.7%; with SW-620 colon, 64.9%; with MCF7 breast, 42.4%; with HCT-116 colon, 52%. The values for the growth in the assay on HCC-2998 colon and with KM12 colon were 88.4% and 54%, respectively.

With `COc1cccc(-c2cn3c(ccc4ccccc43)n2)c1`, the growth in the assay on T-47D breast is 46.1%; in the assay with BT-549 breast, 37.8%; with MDA-MB-435 melanoma, -25.6% (active); in the assay with SW-620 colon, 26.2%; in the assay with MCF7 breast it was 17.4%; with HCT-116 colon, 40.6%. For the same molecule, the growth is 68.8% in the assay with HCC-2998 colon and 34.6% in the assay with KM12 colon.

Turning to `COc1ccc(/C(=C/c2ccc3ccccc3c2)c2nn[nH]n2)cc1OC`, the growth was 36.1% with T-47D breast; 40.3% with BT-549 breast; -41% (active) in the assay with MDA-MB-435 melanoma; 29.2% with SW-620 colon; 52.3% with MCF7 breast; 17.7% in the assay with HCT-116 colon. Besides, the results for the growth in the assay on HCC-2998 colon and with KM12 colon were 55.4% and 24.5%, respectively.

On to `CNCCCn1c2c(c3ccc([N+](=O)[O-])cc3c1=O)C(=O)c1cc(OC)cnc1-2`, for which the growth with T-47D breast is -7.15% (active); in the assay with BT-549 breast it was -25.6% (active); with MDA-MB-435 melanoma, -76.7% (active); in the assay with SW-620 colon, -34.1% (active); in the assay with MCF7 breast, 0.912% (active); with HCT-116 colon, -53.9% (active). Besides, the growth in the assay on HCC-2998 colon was 11.1%; in the assay on KM12 colon, -4.18% (active).

On to `C=C1CC[C@@H]2[C@](C)(COC(C)=O)[C@H](OC(C)=O)CC[C@@]2(C)[C@@H]1CC(Nc1ccc(S(=O)(=O)Nc2ccc(Cl)nn2)cc1)C1=CCOC1=O` (stereo partly drawn), for which the growth in the assay on T-47D breast was 34.1%; with BT-549 breast it was -9.45% (active); in the assay with MDA-MB-435 melanoma, 8.13% (active); in the assay with SW-620 colon, -37.7% (active); in the assay with MCF7 breast, 16.8%; in the assay with HCT-116 colon, -34.1% (active). The growth was 88.5% with HCC-2998 colon and 27% in the assay with KM12 colon.

Take `COc1cc(/C=N/N(C)C)ccc1O`: the growth was 94.4% in the assay with T-47D breast; 105% in the assay on BT-549 breast; 106% with MDA-MB-435 melanoma; 90.7% in the assay on SW-620 colon; 98.4% in the assay with MCF7 breast; 101% in the assay with HCT-116 colon. Besides, the figures for the growth in the assay with HCC-2998 colon and in the assay with KM12 colon were 107% and 103%, respectively.

For the molecule `CN1CCN(Cc2ccc(NC(=O)c3[nH]ncc3Nc3ncnc4sccc34)cc2)CC1`, the growth with T-47D breast was 27.7%; in the assay with BT-549 breast, -5.78% (active); in the assay with MDA-MB-435 melanoma, 25.8%; in the assay on SW-620 colon, 6.8% (active); in the assay on MCF7 breast, 9.47% (active); in the assay with HCT-116 colon it was 6.91% (active). Also, the growth in the assay with HCC-2998 colon is -1.02% (active); with KM12 colon, 5.21% (active).

Consider `CC(=O)C1=C(O)C=C2Oc3c(C(=O)/C=C/c4cc(C(F)(F)F)cc(C(F)(F)F)c4)c(O)c(C)c(O)c3[C@]2(C)C1=O`, for which the growth in the assay with T-47D breast is -18.7% (active); with BT-549 breast, -29.6% (active); in the assay with MDA-MB-435 melanoma, -33.9% (active); in the assay with SW-620 colon it was -10.2% (active); with MCF7 breast, -42% (active); in the assay with HCT-116 colon, -30% (active). Also, the values for the growth in the assay on HCC-2998 colon and in the assay with KM12 colon were -87.4% (active) and -46% (active), respectively.

On to `O=C(COCc1c(-c2ccccc2)no[n+]1[O-])Nc1ccc(C(=O)/C=C/c2ccc3c(c2)OCO3)cc1`, for which the growth with T-47D breast is 94.1%; with BT-549 breast it was 96%; with MDA-MB-435 melanoma it was 95.3%; in the assay on SW-620 colon it was 105%; in the assay with MCF7 breast, 92.2%; in the assay on HCT-116 colon, 73.1%. For the same molecule, the growth with HCC-2998 colon was 102%; with KM12 colon it was 104%.

With `CCCCCN(CCCCC)CCC[C@@H](C)[C@H]1CC[C@H]2[C@@H]3[C@H](OCCCN)C[C@@H]4C[C@H](OCCCN)CC[C@]4(C)[C@H]3C[C@H](OCCCN)[C@]12C`, the growth is 68.1% with T-47D breast; 55% in the assay with BT-549 breast; -13.6% (active) in the assay on MDA-MB-435 melanoma; 45.9% in the assay on SW-620 colon; 74.8% in the assay on MCF7 breast; 22.7% in the assay with HCT-116 colon. Also, the growth in the assay on HCC-2998 colon was 59.6%; in the assay with KM12 colon, 22.5%.

Turning to `NC1=CC(=O)C(=O)c2ccccc21`, the growth was 56.4% in the assay with T-47D breast; 90.4% in the assay with BT-549 breast; -72.4% (active) in the assay on MDA-MB-435 melanoma; 98.9% in the assay with SW-620 colon; 86% with MCF7 breast; 63.4% in the assay with HCT-116 colon. For the same molecule, the growth with HCC-2998 colon is 95%; with KM12 colon, 95.7%.

Regarding `CCCCCCCCCCCCCCCC[N+]1(CC)CCCC1`, the growth in the assay with T-47D breast was 18.6%; in the assay on BT-549 breast, -25.8% (active); in the assay on MDA-MB-435 melanoma, -60.6% (active); in the assay on SW-620 colon it was -8.83% (active); in the assay on MCF7 breast, -18.2% (active); in the assay with HCT-116 colon it was -46.4% (active). Besides, the growth in the assay with HCC-2998 colon is -59.5% (active); with KM12 colon, -90.6% (active).

Turning to `O=c1cc(-c2ccccc2)[nH]c2ccccc12`, the growth was 47.9% with T-47D breast; -12.2% (active) in the assay with BT-549 breast; -16.8% (active) in the assay with MDA-MB-435 melanoma; 29.8% with SW-620 colon; 15.6% in the assay with MCF7 breast; 25.1% in the assay on HCT-116 colon. Also, the results for the growth in the assay with HCC-2998 colon and with KM12 colon were 18.5% and 12.7%, respectively.

For the molecule `CCn1cc2c(cc1=O)-c1nc3ccccc3c3ccnc(c13)C2=O`, the growth was 56.8% with T-47D breast; 86.2% in the assay on BT-549 breast; 63.3% with MDA-MB-435 melanoma; 45.8% with SW-620 colon; 29.6% with MCF7 breast; 50% in the assay on HCT-116 colon. The growth in the assay on HCC-2998 colon was 78.8%; in the assay on KM12 colon, 78.7%.
